PubChem BioAssay AID652118 (Broad Institute, 2013)
Results with a measured potency or affinity are listed apart. Activity calls are given as the source filed them.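 Rule for the calls: active = compounds lowering cell ATP signal whose fitted half-effect concentration is at most twice the top tested dose; inconclusive = flat curves with 30 to 70% signal loss, or poor fits; inactive = the rest.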

Assay: loss of viability in hepatoma HepG2 cells – cell-based, ATP luminescence, dry powder, cytotoxicity control, dose response (AID 652118)
Details: CellTiter-Glo ATP luminescence, 48 h; series mostly up to 26 µM
In the case of `O=C(Nc1ccccc1)C1(CCOc2ccccc2)CCN(Cc2ccc(O)c(Cl)c2)CC1`, the outcome is reported as “inactive”. With `CCOC(=O)C1(CCOc2ccccc2)CCN(Cc2ccc(O)cc2)CC1` the outcome was “inactive”. For `CCOC(=O)c1c(CN2CCN(CCO)CC2)n(-c2ccccc2)c2cc(Br)c(O)cc12`, the outcome was “inactive”. With `CCOC(=O)C1(Cc2ccccc2)CCN(Cc2ccc(O)c(Cl)c2)CC1` the outcome was “inactive”. For `C=CCOc1ccc(CN2CCC(CCOc3ccccc3)(C(=O)NCC)CC2)cc1Cl`, the outcome was “inactive”. For `CC(C)OC(=O)C1(CCOc2ccccc2)CCN(Cc2ccc(O)c(Cl)c2)CC1`, the outcome was “inactive”. For `CCOC(=O)C1(CCOc2ccccc2)CCN(Cc2ccc(OC)cc2)CC1`, the outcome was “inactive”. In the case of `CCOC(=O)C1(CCOc2ccccc2)CCN(C(=O)c2ccc(O)c(Cl)c2)CC1`, the outcome is reported as “inactive”. With `O=C(NC1CCCC1)C1(CCOc2ccccc2)CCN(Cc2ccc(O)c(Cl)c2)CC1` the outcome was “inactive”. In the case of `C/C1=C\[C@@H](O)C(C)(C)CCCC2(C)OC2C[C@@H]1OC(=O)c1ccc(O)cc1` (stereo partly drawn), the outcome is reported as “inactive”. In the case of `CCOC(=O)C1(Cc2cccc(OC)c2)CCN(Cc2ccc(O)c(Cl)c2)CC1`, the outcome is reported as “inactive”. For `CCOC(=O)C1(CCOc2ccccc2)CCN(Cc2ccc(OC)c(Cl)c2)CC1`, the outcome was “inactive”. For `C/C1=C\C[C@H](OC(=O)c2ccc(O)cc2)/C(C)=C/[C@@H](O)C(C)(C)CCC1`, the outcome was “inactive”. With `C=CCOc1ccc(CN2CCC(CCOc3ccccc3)(C(=O)NC3CCCC3)CC2)cc1Cl` the outcome was “inactive”. In the case of `CCNC(=O)C1(CCOc2ccccc2)CCN(Cc2ccc(O)c(Cl)c2)CC1`, the outcome is reported as “inactive”. In the case of `O=C(N1CCCC1)C1(CCOc2ccccc2)CCN(Cc2ccc(O)c(Cl)c2)CC1`, the outcome is reported as “inactive”. For `C=CCOc1ccc(CN2CCC(CCOc3ccccc3)(C(=O)N3CCCC3)CC2)cc1Cl`, the outcome was “inactive”. In the case of `CCOC(=O)C1(CCOc2ccccc2)CCN(Cc2ccc3[nH]c(=O)oc3c2)CC1`, the outcome is reported as “inactive”. In the case of `CCN(C)C(=O)C1(CCOc2ccccc2)CCN(Cc2ccc(O)c(Cl)c2)CC1`, the outcome is reported as “inactive”. With `CCOC(=O)C1(CCOC)CCCN(Cc2ccc(Cl)cc2)C1` (stereo not drawn) the outcome was “inactive”. For `CCOC(=O)C1CCN(C(=O)OC(C)(C)C)CC1`, the outcome was “inactive”. For `C=CCOc1ccc(CN2CCC(CCOc3ccccc3)(C(=O)N(C)CC)CC2)cc1Cl`, the outcome was “inactive”. With `CC(C)(C)OC(=O)C1(CCOc2ccccc2)CCN(Cc2ccc(O)c(Cl)c2)CC1` the outcome was “inactive”. In the case of `CCOC(=O)C1(CCOC)CCN(Cc2ccc(O)c(Cl)c2)CC1`, the outcome is reported as “inactive”. For `CCOC(=O)C1(CCOc2ccccc2)CCN(Cc2cccc(Cl)c2)CC1`, the outcome was “inactive”. In the case of `C=CCOc1ccc(CN2CCC(CCOc3ccccc3)(C(=O)OCC)CC2)cc1Cl`, the outcome is reported as “inactive”. For `CCOC(=O)C1(CCOc2ccccc2)CCN(Cc2ccc(O)c(Cl)c2)CC1`, the outcome was “inactive”. With `C=CCOc1ccc(CN2CCC(CCOc3ccccc3)(C(=O)O)CC2)cc1Cl` the outcome was “inactive”.
